Shown are actives, neighbours in structure and some others; about 2.2% of the full set was active somewhere.
KLF5 inh: kruppel-like factor 5 inhibition; 0.23% of 290,000 active; inhibition, % at 5 µM; DLD-1 KLF5 promoter-luciferase reporter, luminescence;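 active = inhibition above a per-plate limit of that plate's mean compound inhibition plus 3 SD, cut at about 60% in these data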;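 note: 0% = DMSO wells and 100% = LY294002 at 200 µM; higher means less KLF5 promoter-driven luciferase light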
APP 5UTR inh: APP translation inhibition; SH-SY5Y APP 5'UTR-luciferase reporter, luminescence; AID 1285; inhibition, % at 2 µM; 0.82% of 190,000 active;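 active = inhibition above a set limit, derived from the sample mean plus 3 SD, cut at about 45% in these data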
aSyn 5UTR inh: MLPCN primary screen, SNCA 5' untranslated region; alpha-synuclein 5'UTR reporter, inhibitor activity; 0.82% of 300,000 active; inhibition, % (tested at 7.5 µM); in the data active = inhibition above about 60%;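 note: H4 neuroglioblastoma cells stably carrying SNCA 5'UTR luciferase fusion; 0% = DMSO wells and 100% = positive control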
IEC-6 tox: IEC-6 cytotoxicity, counter-screen for KLF5 inhibitors; 0.78% of 290,000 active; inhibition, % at 5 µM; luminescence viability; in the data active = inhibition above about 22%;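 note: 0% = plate median of test compound wells and 100% = cytotoxic reference compound wells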
BaF3 parental: reduces parental Ba/F3 cell viability, JAK2V617F counter-screen | CellTiter-Glo ATP luminescence | inhibition, % at 5.6 µM | 1.1% of 220,000 active;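 active = inhibition above a per-campaign cutoff, the mean inhibition of all tested compounds plus 3 SD, cut at about 27% in these data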;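 note: 0% = DMSO wells and 100% = JAK Inhibitor I control wells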
Ba/F3 V617F tox: reduce viability of Ba/F3 cells dependent on JAK2V617F; Ba/F3 EpoR-JAK2V617F viability, ATP luminescence; 1.1% of 220,000 active; AID 1446; inhibition, % at 5.6 µM;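 active = inhibition above the campaign mean plus 3 SD over all tested compounds, cut at about 24% in these data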;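 note: cytokine-independent growth of Ba/F3 cells driven by EpoR plus mutant JAK2; 0% = DMSO-treated cells and 100% = JAK inhibitor I control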
* hit, by the source's call; . = no result given.

SMILES	KLF5 inh	APP 5UTR inh	aSyn 5UTR inh	IEC-6 tox	BaF3 parental	Ba/F3 V617F tox
CCc1ccccc1NC(=O)C(Cc1ccccc1)c1nn[nH]n1 (configuration not stated)	-21	.	14	-1	.	.
Cc1cccc(C(=O)Oc2c(Br)cc(Br)cc2/C=N/NC(=O)c2ccncc2)c1	-20	.	5	2	.	.
CC12CCC(=O)N1C(C(=O)NCc1ccccc1Cl)CS2 (configuration not stated)	.	.	3	.	.	.
COc1cc(SC)ccc1C(=O)N1CCN(c2ccccc2OC)CC1	36	14	24	31*	20	13
CN1CCc2c(n(CC(O)CNCc3ccccc3)c3ccccc23)C1=O (configuration not stated)	14	-12	39	9	-6	1
CCn1c(SCC(=O)Nc2ccccc2F)nnc1-c1ccoc1C	-8	.	-15	-2	.	.
COc1ccc(/C=N/n2cnc3c([nH]c4ccc(C)cc43)c2=O)cc1CN1CCCC1	-13	.	-17	6	6	4
O=C(O)CCC(=O)N1CCN(c2ncccc2C(F)(F)F)CC1	-8	.	17	2	-3	4
COc1ccc2oc(=O)c(-c3csc(Nc4ccc(O)cc4)n3)cc2c1	-52	8	-70	5	28*	60*
CC(Oc1ccccc1)C(=O)Nc1ccc(C(N)=O)cc1 (configuration not stated)	6	-10	-16	4	0	-2
CN(C(=O)COC(=O)c1cccc(S(=O)(=O)N2CCOCC2)c1)C1CCS(=O)(=O)C1 (configuration not stated)	.	.	-5	.	.	.
Cc1csc(NC(=O)c2cc3c(s2)CCCC3)n1	-43	-165	29	9	8	6
Nc1nnnn1/N=C/c1ccc(F)cc1	-36	.	1	-6	.	.
O=c1c2ccc(Cl)cc2nc(-c2cccc(C(F)(F)F)c2)n1O	40	-5	78*	-6	56*	60*
COc1cc(C2NC(=O)CCC2[N+](=O)[O-])cc(OC)c1OC (configuration not stated)	-12	.	9	-1	.	.
C=CC[n+]1c(-c2ccc(Cl)cc2Cl)csc1Nc1c(C)n(C)n(-c2ccccc2)c1=O	-10	19	14	13	3	1
COCCn1c(SCC(=O)N2CCCc3ccccc32)nc2ccccc2c1=O	6	12	14	2	60*	6
Cc1ccc(Nc2nc(C)c(CCC(C)C)c(=O)[nH]2)cc1	-1	-11	-94	-5	5	2
COc1ccc(N(CC(=O)NC2CCCCC2)C(=O)c2ccc(C)s2)c(OC)c1	0	.	12	-1	.	.
Cc1cccc2c1-c1sc(C(=O)NCCCN3CCCC(C)C3)cc1CO2 (configuration not stated)	-6	.	69*	6	.	.
CC1CCCN(c2ccc([N+](=O)[O-])cc2C(=O)c2ccccc2)C1 (configuration not stated)	42	94*	84*	45*	79*	77*
CCOC(=O)C(=CNc1cc(C)nn1-c1ccc(C)cc1)C(=O)OCC	21	22	-12	10	17	24*
CCOc1ccc(OCCOC(=O)CNC(=O)c2ccc(Cl)cc2Cl)cc1	.	.	-7	.	.	.
Cc1c(O)c(=O)ccn1Cc1ccccc1	-10	26	68*	-5	1	-2
CCCCN(Cc1ccccc1)C(=O)C1CCCN(S(=O)(=O)c2cnc[nH]2)C1 (configuration not stated)	-28	48*	-6	-3	0	-3
SMILES	KLF5 inh	APP 5UTR inh	aSyn 5UTR inh	IEC-6 tox	BaF3 parental	Ba/F3 V617F tox
OCCCN=c1cc(-c2ccccc2)oc2ccc(Cl)cc12	-104	-35	-440	-1	7	-1
O=C(NCc1n[nH]c(=S)n1-c1cccc(C(F)(F)F)c1)c1ccco1	-7	.	1	4	.	.
O=C(CCc1nnc2ccc(NCc3ccco3)nn12)Nc1cccc(F)c1	-5	.	-5	8	.	.
Cc1ccc(-c2cn(-c3ccccc3)c3[n+]2CCCS3)cc1	-38	-5	2	11	67*	77*
CCOC(=O)c1c(NC(=O)CSc2ncccn2)sc2c1CCN(Cc1ccccc1)C2	18	9	-11	4	39*	5
Nc1ccc(C(=O)N/N=C/c2cn(Cc3ccc(F)cc3)c3ccccc23)cc1	-42	.	64*	13	.	.
CN(C)CCCN(C(=O)/C=C/c1cccs1)c1nc2ccc(F)cc2s1	-10	-31	-14	0	13	6
CNC[C@H](Cc1ccccc1)NC[C@@H](Cc1cccc2ccccc12)NCCc1ccc(C)cc1	7	.	123*	-4	.	.
CC(C)(C)NC(=O)C(=O)NCc1ccccn1	-18	-8	-27	-2	2	-1
Cc1ccccc1C(=O)Nc1ccc(Cl)cn1	-85	-68	-114	-2	2	-4
O=C(Nc1ccccn1)c1csc2c1CCCC2	-108	-133	-163	3	5	1
O=C(Cn1ncc(Cl)c(Cl)c1=O)NCC1CCCCC1	-28	97*	.	-5	-2	-2
CCCNC(=O)c1ccc2c(=O)c(O)c(-c3cccc(Br)c3)[nH]c2c1	.	.	84*	.	.	.
Cc1cc(NC(=O)Nc2ccc(Cl)c(Cl)c2)no1	.	.	-43	.	.	.
COc1ccc(-c2cc3c(=O)n(CC(=O)NCCCN4CCC(Cc5ccccc5)CC4)ncn3n2)cc1	58	.	96*	18	.	.
CCn1cc(S(=O)(=O)Nc2ncccn2)cn1	-39	.	-1	-2	.	.
CCN(CC)C(=O)CSc1nc2cc(S(=O)(=O)N3CCOCC3)ccc2n1CC	-26	.	9	-2	.	.
Cc1ccc(S(=O)(=O)ON2C(=O)c3ccccc3C2=O)c(C)c1	-13	56*	.	0	2	0
COc1ccc(Nc2nc(N)c([N+](=O)[O-])c(NC3CCCCC3)n2)cc1	-10	.	62*	-11	.	.
Cn1c(=O)c2[nH]c(COc3ccc(C(C)(C)C)cc3)nc2n(C)c1=O	-4	.	-7	8	48*	26*
N#CC(c1ccc(Cl)cc1)c1ccc2c(C(F)(F)F)cc(C(F)(F)F)nc2n1 (configuration not stated)	-9	-4	112*	11	4	3
CCCNC(=O)c1ccc2c(=O)c(O)c(-c3ccc(F)cc3)[nH]c2c1	.	.	81*	.	.	.
O=C(Nc1cccc(S(=O)(=O)Nc2ccc(Cl)cc2)c1)c1ccc(Cl)nc1	-8	2	-19	13	52*	41*
Cc1ccc(S(=O)(=O)NCc2ccncc2)cc1C	-18	-3	-3	11	75*	48*
CCOC(=O)c1cnc(-n2nc(C)cc2C)nc1NNc1nc(-c2ccccc2)cc(-c2ccccc2)n1	2	23	82*	-5	4	0
Fc1ccc2[nH]c3c(N4CCc5ccccc5C4)ncnc3c2c1	-29	.	22	12	55*	44*
